Test results published in PubChem BioAssay AID1851 (National Center for Advancing Translational Sciences (NCATS), 2009).
Out of some 16,000 compounds screened, about 5,800 (36%) were called active. About 23% were inconclusive and are not listed. Some of the results follow. Unmarked numbers belong to inactive results. The call rests on the fitted dose curve; in most records, active means well fitted curve in the direction sought with a large enough effect; inconclusive means small, poorly fitted or top-dose-only effect, or effect the other way; inactive means no such curve, though single readings can be large or run the other way.

The compounds below were run against Cytochrome P450 2C19 (Homo sapiens) (UniProt P33261) (assay: Cytochrome panel assay with activity outcomes). Settings: recombinant CYP, pro-luciferin dealkylation, luminescence, p450-cyp2c19; series mostly up to 57.1 µM.
Sequence of Cytochrome P450 2C19 (Homo sapiens) (P33261 whole entry, looked up): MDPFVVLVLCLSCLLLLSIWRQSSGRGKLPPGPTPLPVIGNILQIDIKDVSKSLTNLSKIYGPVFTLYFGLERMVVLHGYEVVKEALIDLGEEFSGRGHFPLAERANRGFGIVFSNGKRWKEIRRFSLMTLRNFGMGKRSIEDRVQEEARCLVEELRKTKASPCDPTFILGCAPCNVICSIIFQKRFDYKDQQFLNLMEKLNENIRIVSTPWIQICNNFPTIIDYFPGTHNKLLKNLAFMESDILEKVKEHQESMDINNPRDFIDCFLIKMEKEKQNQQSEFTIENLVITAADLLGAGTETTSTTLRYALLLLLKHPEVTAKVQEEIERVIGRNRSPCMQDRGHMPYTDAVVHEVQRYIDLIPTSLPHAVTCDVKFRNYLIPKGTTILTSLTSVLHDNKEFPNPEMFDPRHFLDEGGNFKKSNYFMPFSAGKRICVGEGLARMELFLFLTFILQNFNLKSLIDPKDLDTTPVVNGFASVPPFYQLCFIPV
On the % scale 0 is the no-effect control and ±100 the full control effect.

SMILES | AC50 | activity, negative = inhibition
O=S(=O)(Nc1ccc2oc(-c3ccccc3)nc2c1)c1ccccc1 | 0.631 µM (active) | –
CN(C)c1ncc2nc(-c3ccc(F)cc3)c(=O)n(C)c2n1 | inactive | –
COc1ccccc1N1CCN(CCCCNC(=O)c2ccc3ccccc3c2)CC1 | inactive | –
CC(=O)Nc1nnc(SCc2ccc(F)cc2)s1 | 8.91 µM (active) | –
COc1ccc2c3c([nH]c2c1)[C@@H]1C[C@@H]2[C@@H](C[C@H](O)[C@H](OC)[C@H]2C(=O)O)CN1CC3 | – | -43.7% [at 25.6 µM]
CCOC(=O)c1[nH]c(C)c(/C(O)=C2\C(=O)C(=O)N(CCN3CCOCC3)C2c2cccs2)c1C (stereo unspecified) | 8.91 µM (active) | –
CCCC[C@H]1C[C@@H]1[C@@H]1N(P(=O)(c2ccccc2)c2ccccc2)C[C@@](O)(c2ccccc2)CC12CC2 | inactive | –
CCc1ccccc1NC(=O)C1C(c2ccccc2)C1(Cl)Cl (stereo unspecified) | 1.78 µM (active) | –
Cc1[nH]nc(-c2ccc(O)cc2O)c1-c1ccc(Cl)cc1 | 0.282 µM (active) | –
CCOc1c2ccc(C(=O)NCc3ccco3)cc2nn1CC | inactive | –
O=C(O)c1nn(-c2ccccc2)nc1-c1nn(-c2ccccc2)nc1C(=O)O | inactive | –
O=C(CCc1nc2ccccc2c(=O)[nH]1)OCC(=O)N1CCN(S(=O)(=O)c2ccccc2)CC1 | inactive | –
CCOc1ccc(OCc2ccc(C(=O)NCc3cccnc3)o2)cc1 | 22.4 µM (active) | –
Cc1cccc(Nc2ccccc2C(=O)O)c1C | – | 2.99% [at 25.6 µM]
c1ccc2c(CSc3nnc(-c4ccncc4)o3)cccc2c1 | 0.282 µM (active) | –
C[C@H](CCC(=O)NCC(=O)O)[C@H]1CC[C@H]2[C@H]3[C@@H](C[C@@H](O)[C@]12C)[C@]1(C)CC[C@H](O)C[C@@H]1C[C@@H]3O | inactive | –
CCCc1c(O)c2ccccc2n(-c2ccccc2)c1=O | 11.2 µM (active) | –
COc1ncc2nc(-c3cn(C)c4ccccc34)c(=O)n(CCC#N)c2n1 | inactive | –
CCOc1cc(/C=C2\CCC/C(=C\c3cc(Cl)c(O)c(OCC)c3)C2=O)cc(Cl)c1O | 15.8 µM (active) | –
CCN(CC)S(=O)(=O)c1ccc2c(c1)nc(SCC(=O)N1CCOCC1)n2-c1ccccc1OC | inactive | –
COc1cc(C=O)ccc1OCCCOc1ccccc1C(=O)O | inactive | –

SMILES | AC50 | activity, negative = inhibition
O=S(=O)(Cc1cc(Oc2ccccc2)nc(-c2ccccc2)n1)c1ccccc1 | 1.26 µM (active) | –
C=CCn1c(=O)c2c(nc(-c3ccc(S(=O)(=O)O)cc3)n2C)n(C)c1=O | inactive | –
Cc1cc(C(=O)N[C@@H](c2ccccc2)[C@]2(C)C[C@H]2[C@@H](C)C(=O)Nc2ccc3ccccc3c2)n(C)n1 | 10 µM (active) | –
Cc1cccc(C)c1OC[C@H](C)N | inactive | –
Clc1ccc(CSc2nnc(-c3sccc3-n3cccc3)o2)cc1 | 1.12 µM (active) | –
CC(=O)OCC(=O)[C@@]1(OC(C)=O)[C@H](C)C[C@H]2[C@@H]3C[C@H](F)C4=CC(=O)C=C[C@@]4(C)[C@]3(F)[C@H](O)C[C@@]21C | inactive | –
N#Cc1c(Cl)cccc1-n1ccnc1 | 8.91 µM (active) | –
CCCS(=O)(=O)N1CCCC(C(=O)N2CCN(C(=O)OCC)CC2)C1 (stereo unspecified) | inactive | –
COC(=O)[C@@]1(Cc2ccc(F)cc2)[C@H]2c3cc(C(=O)N4CCCC4)n(Cc4ccc(C)o4)c3C[C@H]2CN1C(=O)c1ccccc1 | 5.01 µM (active) | –
COC(=O)N1CCC2(CCN(Cc3nccs3)CC2)CC1 | inactive | –
NC1CCN(c2cccc(Cl)n2)CC1 | inactive | –
COc1ccc(Br)cc1/C=C/C(=O)Nc1c(C)cccc1C | 4.47 µM (active) | –
COc1cccc(-c2ccc3ncnc(N4CCNCC4)c3c2)c1 | 3.16 µM (active) | –
Nc1nc(C(=O)O)c(N=Nc2ccccc2)c(=O)[nH]1 | – | -7.57% [at 11.4 µM]
CCc1ccc(NC(=O)Cn2nc(C(F)(F)F)c3c2CCC3)cc1 | 7.94 µM (active) | –
O=C(Cn1cnc2ccccc2c1=O)Nc1nnc(SCc2ccccc2)s1 | 15.8 µM (active) | –
CCOC(=O)C1(S(=O)(=O)c2ccccc2)CCN(Cc2ccccc2)CC1 | 2.51 µM (active) | –
O=C(NNC(=O)c1cc2cc3ccccc3nc2s1)c1cccc(C(F)(F)F)c1 | inactive | –
C[C@@]1(C(NC(=O)Cc2ccc(C(F)(F)F)cc2)c2ccc(-c3ccccc3)cc2)C[C@H]1C1CCCCC1 (stereo partly specified) | inactive | –
CCCN[C@@H](C)C(=O)Nc1ccccc1C | inactive | –
CC(C)(C)N(NC(=O)Nc1ccccc1)C(=O)c1ccccc1Cl | 11.2 µM (active) | –

SMILES | AC50 | activity, negative = inhibition
CCc1ccc(/C=C\C(=O)N2CCc3ccccc3C2)cc1 | 4.47 µM (active) | –
Cc1nc2cnc(Oc3ccccc3)nc2n(-c2ccccc2)c1=O | inactive | –
CC(Oc1ccc(Cl)cc1)C(=O)/C=C/N(C)C (stereo unspecified) | 7.94 µM (active) | –
CC(N)=NCc1cccc(CN)c1 | inactive | –
Cc1ccc(C(=O)N/C(=C\c2ccc(Br)cc2)c2nc(=S)[nH][nH]2)cc1 | 11.2 µM (active) | –
O=C(/C=C/c1ccco1)Nc1ccc(Oc2ccccc2)cc1 | 5.01 µM (active) | –
CCNc1ncc2nc(C)c(=O)n(C[C@H]3CCCO3)c2n1 | inactive | –
Cc1ccc(C(=O)O)cc1N1C(=O)c2cccc3cc(Br)cc(c23)C1=O | 14.1 µM (active) | –
CCC[C@@H]1C[C@@]1(CCC)C(NS(=O)(=O)c1cccc2cccnc12)c1ccc(Cl)cc1 (stereo partly specified) | 3.16 µM (active) | –
Cc1ccc(S(=O)(=O)N(CC(=O)NCCC2=CCCCC2)Cc2ccccc2F)cc1 | 4.47 µM (active) | –
O=[N+]([O-])c1ccc(Nc2nc(N/N=C\c3ccc4c(c3)OCO4)nc(N3CCCCC3)n2)cc1 | 2.24 µM (active) | –
Cc1ccc(NC(=O)CN2C(=O)N/C(=C/c3ccc(C)o3)C2=O)cc1 | inactive | –
O=C(O)COc1ccc(OCCNC[C@@H](O)COc2ccccc2)cc1 | inactive | –
NS(=O)(=O)c1cc(Cl)c(Cl)c(S(N)(=O)=O)c1 | inactive | –
C=CCNS(=O)(=O)c1cccc2cc(C(=O)O)c(O)cc12 | inactive | –
CCC(C(=O)Nc1cccc(C(F)(F)F)c1)c1ccccc1 (stereo unspecified) | inactive | –
CCC(=O)NC(NC(=O)CC)C(Cl)Cl | inactive | –
CC(C)Cn1cnc2c(SCc3ccccn3)nc(N)nc21 | – | 9.26% [at 11.4 µM]
Cc1ccccc1C1C(C#N)=C2N=C(N)c3c(sc4c3CCCCC4)N2C2=C1C(=O)CC(C)(C)C2 (stereo unspecified) | 6.31 µM (active) | –
